Test results from PubChem BioAssay (NCATS).
Several values for one entry are separate records, joined by “and”; a condition that tells them apart may be missing. Identical values can stand only once. Inconclusive results are not listed. Where a call stands in place of a potency, no number is given. Activity calls are given as the source filed them. Unless noted, calls come from the whole dose curve; as a rule, active = well fitted curve in the direction sought with a large enough effect; inconclusive = small, poorly fitted or top-dose-only effect, or another doubt; inactive = no such curve, though single readings can be large; an effect the other way counts as inactive or inconclusive.

Experiments:
[1] = biological target: Voltage-gated inwardly rectifying potassium channel KCNH2 (Homo sapiens) (UniProt Q12809); test: qHTS Assay for Small Molecule Inhibitors of the Human hERG Channel Activity (AID 588834); conditions: U2OS BacMam hERG, FluxOR thallium flux fluorescence; series mostly up to 46.1 µM;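 note: lower thallium flux fluorescence means stronger hERG block; nearly all actives have a fitted effect of over 50% in size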; note: potency is the fitted concentration of half-maximal effect
How it was run: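 hERG-BacMam U2OS, 2000 cells/well; 0.7X FluxOR loading 1 hr RT dark; cpd ~10 min 37 °C; stim buffer; FDSS fluorescence 2 min @ 1 s; AC50 Hill fit.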

[2] = biological target: Luciferin 4-monooxygenase (Photinus pyralis) (UniProt P08659); test: Biochemical firefly luciferase enzyme assay for NPC (AID 624030);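 note: purified P. pyralis luciferase at 10 nM with luciferin and ATP substrate; nearly all actives have a fitted effect of over 70% in size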; conditions: purified P. pyralis luciferase, luminescence, 5 min; series mostly up to 58.6 µM
How it was run: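 Direct inhibition of firefly luciferase enzyme (10 nM final, 50 mM Tris Acetate) assessed by luminescence within 5 minutes. Percent activity scaled between DMSO and PTC124 positive control, with concentration-effect curves classified by fit quality and response.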

[3] = S16 Schwann cell viability assay (CellTiter-Glo assay) (AID 624031); conditions: S16 rat Schwann cells viability, 24 h; series mostly up to 57.5 µM; note: nearly all actives have a fitted effect of over 70% in size; note: potency is the fitted concentration of half-maximal effect
How it was run: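 Native S16 rat Schwann cells, 500-750 cells/well in DMEM with 10% FBS, dosed with compound after overnight culture and incubated 24h at 37 degree Celsius/5% CO2. Viability by CellTiter-Glo luminescence; % activity normalized to no-cell wells and DMSO-treated cells.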

[4] = S16 Schwann cell PMP22 intronic element firefly luciferase assay (AID 624032); conditions: S16 rat Schwann cells, PMP22 element FLuc, 24 h; series mostly up to 57.5 µM; note: nearly all actives have a fitted effect of over 30% in size; note: potency is the fitted concentration of half-maximal effect
How it was run: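 Luciferase reporter of PMP22 intronic-element expression in stably transfected S16 rat Schwann cells, read by ONE-Glo luminescence after 24 h compound exposure at 37 C. Activity scaled between DMSO (0%) and positive-control PTC124; concentration-effect curves quality-classified.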

[5] = biological target: Glutaminase kidney isoform, mitochondrial (Homo sapiens) (UniProt O94925); test: qHTS for Inhibitors of Glutaminase (GLS): LOPAC Validation (AID 624146); conditions: glutaminase enzyme activity inhibition; series mostly up to 46.1 µM; note: nearly all actives have a fitted effect of over 60% in size; note: potency is the fitted concentration of half-maximal effect
How it was run: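 Human kidney-isoform GLS in 45 mM KH2PO4 pH 8.2, 0.02% Tween-20, with compound, started with 1mM L-Glutamine (added stock). Glutamate oxidase/HRP/Amplex red coupled fluorescence read at start and after 30 min at RT.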

[6] = qHTS of Trypanosoma Brucei Inhibitors: LOPAC Validation (AID 624147); conditions: purified enzyme assay, luminescence, 45 min; series mostly up to 57.5 µM
How it was run: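 Luminescent Kinase-Glo Plus end-point after 45 min room-temperature reaction of T. brucei pyruvate kinase started with 130 uM ADP (final). Buffer TEA 50 mM pH 7.2 with KCl, MgCl2, BSA, Tween-20; titration-based qHTS with fitted concentration-effect curves.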

[7] = S16 Schwann cell PMP22 intronic element beta-lactamase assay (AID 624044; calls by dose curve; note: nearly all actives have a fitted effect of over 15% in size); conditions: S16 rat Schwann cells, PMP22 element beta-lactamase FRET, 24 h; series mostly up to 38.3 µM
How it was run: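 Rat S16 Schwann cells with beta-Lac driven by a PMP22 intronic element, compound-treated 24 h at 37 °C. LiveBLAzer FRET B/G read: 460 nm normalized to potassium clavulanate vs DMSO; 535 nm FRET as viability; concentration-effect curves classified.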

Chain of Luciferin 4-monooxygenase (Photinus pyralis) (P08659 whole entry, looked up): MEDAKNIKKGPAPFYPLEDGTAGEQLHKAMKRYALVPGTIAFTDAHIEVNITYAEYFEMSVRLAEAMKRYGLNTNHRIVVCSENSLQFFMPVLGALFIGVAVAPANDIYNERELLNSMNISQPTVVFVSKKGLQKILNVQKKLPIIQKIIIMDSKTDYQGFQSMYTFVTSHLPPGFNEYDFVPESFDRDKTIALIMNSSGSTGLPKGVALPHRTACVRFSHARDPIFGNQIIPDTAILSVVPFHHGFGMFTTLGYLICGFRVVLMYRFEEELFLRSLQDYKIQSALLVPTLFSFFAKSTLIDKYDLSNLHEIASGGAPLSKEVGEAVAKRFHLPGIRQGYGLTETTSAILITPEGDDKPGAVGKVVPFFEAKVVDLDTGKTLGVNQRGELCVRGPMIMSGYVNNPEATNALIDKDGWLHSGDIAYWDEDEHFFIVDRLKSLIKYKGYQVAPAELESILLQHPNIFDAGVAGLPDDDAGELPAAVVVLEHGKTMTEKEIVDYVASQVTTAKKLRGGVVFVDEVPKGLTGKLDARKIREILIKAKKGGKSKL
Chain of Glutaminase kidney isoform, mitochondrial (Homo sapiens) (O94925 whole entry, looked up, canonical isoform): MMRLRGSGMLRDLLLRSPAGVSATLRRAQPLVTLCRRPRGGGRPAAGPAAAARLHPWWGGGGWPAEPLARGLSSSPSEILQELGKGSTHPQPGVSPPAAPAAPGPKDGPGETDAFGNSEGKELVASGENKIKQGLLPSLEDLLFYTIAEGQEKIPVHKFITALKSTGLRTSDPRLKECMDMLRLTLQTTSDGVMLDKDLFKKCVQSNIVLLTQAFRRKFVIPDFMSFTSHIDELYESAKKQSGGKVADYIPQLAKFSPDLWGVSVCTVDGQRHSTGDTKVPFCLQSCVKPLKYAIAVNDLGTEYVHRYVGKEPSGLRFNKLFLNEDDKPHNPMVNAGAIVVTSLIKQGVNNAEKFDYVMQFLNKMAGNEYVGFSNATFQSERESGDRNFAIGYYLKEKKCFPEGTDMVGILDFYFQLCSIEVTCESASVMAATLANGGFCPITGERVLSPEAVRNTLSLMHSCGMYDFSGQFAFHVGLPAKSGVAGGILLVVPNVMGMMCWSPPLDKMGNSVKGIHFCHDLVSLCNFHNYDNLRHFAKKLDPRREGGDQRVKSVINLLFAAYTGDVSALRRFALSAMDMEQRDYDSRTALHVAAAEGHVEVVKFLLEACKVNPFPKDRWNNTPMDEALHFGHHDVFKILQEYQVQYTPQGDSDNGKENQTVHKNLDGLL
Chain of Voltage-gated inwardly rectifying potassium channel KCNH2 (Homo sapiens) (Q12809 whole entry, looked up): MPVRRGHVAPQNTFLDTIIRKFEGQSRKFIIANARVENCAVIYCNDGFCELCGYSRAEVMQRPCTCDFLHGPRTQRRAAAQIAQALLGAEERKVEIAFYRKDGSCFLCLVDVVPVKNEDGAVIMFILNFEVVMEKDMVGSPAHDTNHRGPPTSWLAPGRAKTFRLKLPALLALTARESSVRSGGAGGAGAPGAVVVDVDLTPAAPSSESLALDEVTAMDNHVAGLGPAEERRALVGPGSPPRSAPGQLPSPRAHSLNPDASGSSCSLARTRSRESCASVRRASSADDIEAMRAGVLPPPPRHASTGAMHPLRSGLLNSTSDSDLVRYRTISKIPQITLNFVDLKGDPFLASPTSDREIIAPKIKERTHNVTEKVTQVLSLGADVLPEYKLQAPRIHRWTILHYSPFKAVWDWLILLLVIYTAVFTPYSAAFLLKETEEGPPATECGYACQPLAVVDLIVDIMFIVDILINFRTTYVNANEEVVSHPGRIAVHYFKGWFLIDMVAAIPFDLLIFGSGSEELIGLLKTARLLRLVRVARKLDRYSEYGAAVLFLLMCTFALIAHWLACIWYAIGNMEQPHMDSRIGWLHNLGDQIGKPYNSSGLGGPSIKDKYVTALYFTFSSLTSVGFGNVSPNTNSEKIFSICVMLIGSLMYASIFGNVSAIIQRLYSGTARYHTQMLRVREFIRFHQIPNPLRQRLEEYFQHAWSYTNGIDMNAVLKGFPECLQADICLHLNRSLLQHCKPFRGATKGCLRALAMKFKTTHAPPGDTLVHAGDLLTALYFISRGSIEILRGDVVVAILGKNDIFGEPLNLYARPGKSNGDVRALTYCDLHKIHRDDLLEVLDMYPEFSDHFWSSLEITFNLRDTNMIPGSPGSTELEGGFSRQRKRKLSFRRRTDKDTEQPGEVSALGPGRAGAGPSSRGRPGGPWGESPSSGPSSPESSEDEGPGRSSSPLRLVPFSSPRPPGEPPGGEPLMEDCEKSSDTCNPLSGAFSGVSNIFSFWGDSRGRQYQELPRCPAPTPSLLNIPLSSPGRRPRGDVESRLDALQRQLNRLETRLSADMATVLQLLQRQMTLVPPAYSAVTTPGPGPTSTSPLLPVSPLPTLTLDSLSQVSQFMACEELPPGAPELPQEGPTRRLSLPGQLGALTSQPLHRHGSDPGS

Compound	Potency [1]	Potency [2]	Potency [3]	Potency [4]	Potency [5]	outcome [6]	Potency [7]
CCn1cc(C(=O)O)c(=O)c2cnc(N3CCNCC3)nc21	inactive	inactive	inactive	7.75 µM (active)	–	–	–
N[C@@H](CSCCCO)C(=O)O	inactive	inactive	inactive	inactive	–	–	–
NS(=O)(=O)c1cc2c(cc1Cl)NC(CSCc1ccccc1)=NS2(=O)=O	inactive	inactive	inactive	inactive	–	–	–
O=c1cc[nH]c(=O)[nH]1	inactive	inactive	inactive	inactive	–	–	–
C[C@@H]1CN(c2c(F)c(F)c3c(=O)c(C(=O)O)cn(C4CC4)c3c2F)C[C@H](C)N1	inactive	inactive	inactive	inactive	–	–	–
CC(=O)Nc1ccc(/C=N/NC(N)=S)cc1	inactive	inactive	inactive	inactive	–	–	–
C[C@](N)(Cc1ccc(O)cc1)C(=O)O	inactive	inactive	inactive	inactive	inactive	inactive	–
Cn1c(=O)c2c(ncn2CC2OCCO2)n(C)c1=O	inactive	inactive	–	inactive	–	–	–
CC1=C(CC(=O)O)c2cc(F)ccc2/C1=C\c1ccc(S(C)=O)cc1 (stereo not given)	inactive	inactive	inactive	inactive	–	inactive	–
CC(C(O)c1ccc(O)cc1)N1CCC(Cc2ccccc2)CC1 (stereo not given)	1.12 µM (active) and 501 nM (active)	inactive	–	25.6 µM (active)	inactive	inactive	–
COc1cc(C)c(Cc2cnc(N)nc2N)cc1OC	inactive	inactive	–	inactive	–	–	–
CCOc1ccc2ccccc2c1C(=O)N[C@@H]1C(=O)N2[C@@H]1SC(C)(C)[C@@H]2C(=O)O	inactive	inactive	inactive	–	–	–	inactive
O=C(O)c1ccccn1	inactive	inactive	inactive	inactive	–	–	inactive
Nc1ccc(S(=O)(=O)Nc2ccccc2)cc1	inactive	inactive	–	inactive	–	–	inactive
O=c1cc[nH]c(=S)[nH]1	inactive	inactive	inactive	inactive	–	–	–
CN1CCN(C2Cc3ccccc3Sc3ccc(Cl)cc32)CC1 (stereo not given)	1.12 µM (active)	inactive	–	–	inactive	inactive	inactive
CCN(CC)CCSC(=O)C(c1ccccc1)c1ccccc1	2.51 µM (active) and 4.47 µM (active)	inactive	inactive	inactive	–	–	inactive
CCN(CC)CCNC(C(=O)OCCC(C)C)c1ccccc1 (stereo not given)	12.6 µM (active)	inactive	inactive	inactive	–	–	inactive
Cn1cc[nH]c1=S	inactive	inactive	inactive	inactive	–	–	inactive
COc1ccc2c(c1)C(=O)N(CCc1ccc(S(=O)(=O)NC(=O)NC3CCCCC3)cc1)C(=O)C2(C)C	inactive	inactive	inactive	–	–	–	inactive
CN1CCC[C@@H]1Cc1c[nH]c2ccc(CCS(=O)(=O)c3ccccc3)cc12	12.6 µM (active)	inactive	–	inactive	–	–	–
Cc1cc(N)c2ccccc2[n+]1CCCCCCCCCC[n+]1c(C)cc(N)c2ccccc21	inactive	inactive	–	3.46 µM (active)	inactive	inactive	–
CCCCCCCCCCCCCCCC(=O)NCCO	inactive	inactive	inactive	inactive	inactive	inactive	inactive
CC[C@@]1(c2ccccc2)NC(=O)N(C)C1=O	inactive	inactive	inactive	inactive	–	–	inactive

Compound	Potency [1]	Potency [2]	Potency [3]	Potency [4]	Potency [5]	outcome [6]	Potency [7]
O=C(O)[C@@H]1CSCN1	inactive	inactive	inactive	inactive	–	–	inactive
C[C@H](N)[C@H](O)c1cccc(O)c1	inactive	inactive	–	inactive	–	–	inactive
CCN(CC)CCNC(=O)c1cc(Cl)c(N)cc1OC	inactive	inactive	inactive	inactive	inactive	inactive	inactive
O=c1[nH]c(=O)c2[nH]c(=O)[nH]c2[nH]1	inactive	inactive	–	inactive	–	–	–
CC(=O)NC(Cc1ccccc1)C(=O)O (stereo not given)	inactive	inactive	inactive	inactive	–	–	inactive
COCCOC(=O)C1=C(C)NC(C)=C(C(=O)OC/C=C/c2ccccc2)C1c1cccc([N+](=O)[O-])c1 (stereo not given)	inactive	inactive	–	7.21 µM (active)	inactive	inactive	inactive
CCCn1cnc2c1c(=O)n(CCCCC(C)=O)c(=O)n2C	inactive	inactive	inactive	–	inactive	inactive	–
NC1CCN(c2cccc(Cl)n2)CC1	inactive	inactive	inactive	inactive	inactive	inactive	–
CSc1ccc2c(c1)C(N1CCN(C)CC1)Cc1ccccc1S2 (stereo not given)	2.24 µM (active)	inactive	12.8 µM (active)	20.3 µM (active)	inactive	inactive	inactive
CN(C)CCN(Cc1ccccc1)c1ccccn1	12.6 µM (active)	inactive	inactive	inactive	–	–	inactive
C=Cc1c(C)c2cc3[nH]c(cc4nc(cc5nc(cc1[nH]2)C(C)=C5CCC(=O)O)C(CCC(=O)O)=C4C)c(C)c3C=C	inactive	inactive	inactive	12.8 µM (active)	inactive	inactive	inactive
Cc1cc2c(cc1S(N)(=O)=O)S(=O)(=O)CCC2	inactive	inactive	inactive	inactive	–	–	inactive
OCC(O)CN1CCN(c2ccccc2)CC1 (stereo not given)	inactive	inactive	inactive	inactive	–	–	inactive
CCCCN1CCCC[C@H]1C(=O)Nc1c(C)cccc1C	inactive	inactive	–	inactive	–	–	inactive
O=C(O)CC(O)C(=O)O (stereo not given)	inactive	inactive	inactive	inactive	–	–	inactive
Oc1ccc(C(O)CNCCCCCCNCC(O)c2ccc(O)c(O)c2)cc1O (stereo not given)	inactive	inactive	–	–	–	–	inactive
CCCCOc1cc(C(=O)OCCN(CC)CC)ccc1N	4.47 µM (active)	inactive	inactive	inactive	–	–	inactive
C#CCN(C)Cc1ccccc1	inactive	inactive	inactive	inactive	inactive	inactive	–
CC1(C)OC(=O)NC1=O	inactive	inactive	–	inactive	–	–	–
CNCCCC1c2ccccc2C=Cc2ccccc21	–	inactive	–	12.3 µM (active)	inactive	inactive	–
CN(C)CC[C@@H](c1ccc(Cl)cc1)c1ccccn1	–	–	–	–	inactive	inactive	–
O=S(=O)(O)c1cc(I)c(O)c2ncccc12	inactive	–	inactive	inactive	–	–	–
CCN(CC)C(C)CN1c2ccccc2Sc2ccccc21 (stereo not given)	7.94 µM (active)	–	–	–	11.2 µM (active)	inactive	–
CC(=O)OCC(=O)[C@@]1(O)CC[C@H]2[C@@H]3CCC4=CC(=O)CC[C@]4(C)[C@H]3C(=O)C[C@@]21C	inactive	inactive	–	–	inactive	inactive	–
O=C(O)Cc1sc(-c2ccccc2)nc1-c1ccc(Cl)cc1	–	inactive	–	–	–	–	–
